Screen size: about 410,000 compounds; about 310 (0.076%) were called active. A call without a number means that no potency is given here. Inconclusive results (about 2%) are left out. Calls come from the whole dose curve; as a rule, active = well fitted curve in the direction sought with a large enough effect; inconclusive = small, poorly fitted or top-dose-only effect; inactive = flat fitted curve, though single readings scatter. This excerpt belongs to a sample that is enriched for actives.
Potency is the fitted concentration of half-maximal effect.

DNA dC->dU-editing enzyme APOBEC-3G (Homo sapiens), sequence (Q9HC16 whole entry, looked up): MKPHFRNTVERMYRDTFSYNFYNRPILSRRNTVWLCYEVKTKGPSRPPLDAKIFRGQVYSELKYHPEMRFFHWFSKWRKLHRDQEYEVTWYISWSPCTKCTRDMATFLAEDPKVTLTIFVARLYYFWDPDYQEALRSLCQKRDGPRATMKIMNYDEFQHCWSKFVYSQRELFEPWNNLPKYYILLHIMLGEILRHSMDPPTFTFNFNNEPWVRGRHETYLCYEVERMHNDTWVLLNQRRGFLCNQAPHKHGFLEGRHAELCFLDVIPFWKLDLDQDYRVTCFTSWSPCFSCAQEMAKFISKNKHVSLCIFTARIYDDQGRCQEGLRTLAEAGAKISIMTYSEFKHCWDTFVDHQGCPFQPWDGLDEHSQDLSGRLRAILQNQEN

This assay deals with DNA dC->dU-editing enzyme APOBEC-3G (Homo sapiens) (UniProt Q9HC16). Nature of the assay: qHTS for Inhibitors of Vif-A3G Interactions: qHTS. Note: nearly all actives have a fitted effect of over 60% in size. The conditions noted are these: HeLa A3G-eYFP + Vif (tagged APOBEC3G with the HIV-1 protein that degrades it), YFP fluorescence, overnight; series mostly up to 46.1 µM. The source says:
The recent discovery and characterization of host restriction factors, which provide a potent defense to invading retroviruses, has provided new targets for antiviral drug development. APOBEC3G (A3G) and APOBEC3F (A3F) are potent cytidine deaminases that block HIV-1 replication; HIV-1 expresses the Vif protein, which counteracts A3G and A3F by binding to them and inducing their proteasomal degradation. The Vif-A3G and Vif-A3F interactions provide two potential targets for development of small molecules which can interfere with the ability of Vif to degrade A3G or A3F. […] To identify inhibitors that can interfere with Vif mediated degradation of A3G and A3F, we have developed Hela cell lines that stably express A3G or A3F tagged with eYFP at the C-terminal end (A3G-eYFP or A3F-eYFP, respectively) and Vif. In the absence of an inhibitor, Vif induces degradation of A3G-eYFP and A3F-eYFP, and the cells are not fluorescent. In the presence of an inhibitor, it is expected that Vif will be unable to degrade A3G-eYFP and/or A3F-eYFP, resulting in an increase in yellow fluorescence. In this assays Vif A3G was screened against the Molecular Library Small Molecule Repository (MLSMR). NIH Chemical Genomics Center [NCGC] NIH Molecular Libraries Probe Centers Network [MLPCN] MLPCN Grant: MH093245 Assay Submitter (PI): Vinay Pathak, National Cancer Institute
5 uL of 700 cells/well of A3G-YFP cells are dispensed into black, clear bottom plates. The plates are incubated overnight at 37 deg C. 23 nL of compounds are added by pintool. The plates are incubated overnight at 37 deg C and then read on the TTP Acumen (Ex 488/ Em 500-530).
(In general: Quantitative high-throughput screening tests each substance at several concentrations.)
As to `CCc1ccc(C(=O)CC2(O)C(=O)N(CCc3ccccc3)c3ccc(Br)cc32)cc1` (centres undefined), the Potency entry is “inactive”.

Take `CCOC(=O)c1c(C)[nH]c(C)c1S(=O)(=O)NCC(=O)NCc1cccc(C)c1`: the Potency result was “inactive”.

Regarding `Cc1ccc(Cl)cc1N1CCN(S(=O)(=O)c2cc3[nH]c(=O)c(=O)[nH]c3cc2C)CC1`, the Potency result is “inactive”.

As to `O=C(Nc1ccc([N+](=O)[O-])cc1)c1cnn2c1NC(=C1CC1)C=C2C(F)F`, the Potency result was “inactive”.

Take `C[N+]1(CC(=O)c2cccs2)CCOCC1`: the Potency result was “inactive”.

For `CC(C)c1ccc(NC(=O)Cn2c3ncccc3c(=O)n2-c2ccccc2)cc1`, the Potency entry was “inactive”.

For `COc1ccc(CN2CCC(=O)c3ccccc3S2(=O)=O)cc1`, the Potency result was “inactive”.

Consider `CCOc1ccccc1NC(=O)Cn1c(=O)n(-c2cccc(C)c2)c(=O)c2c1c1cc(OC)ccc1n2C`, for which the Potency entry is “inactive”.

As for `CCOC(=O)c1ccc(NC(=O)c2c(NCc3cccs3)sc3c2CCCC3)cc1`, the Potency entry was “inactive”.

For the compound `NC(=O)Nc1ccc(/C=C/c2ccnc3ccccc23)cc1`, the Potency entry is “inactive”.

For `CN(C)c1ccc(/C=C/c2c3ccccc3nc3ccccc23)cc1`, the Potency entry is “inactive”.

With `COc1ccc(OCC(=O)Nc2cccc(C(=O)OCc3cc(=O)n4nc(C)sc4n3)c2)cc1`, the Potency result was “inactive”.

Turning to `CCOc1cccc(CC(=O)N2CCc3c([nH]c4ccccc34)C2c2ccc(OC)cc2)c1OCC` (centres undefined), the Potency entry is “inactive”.

For the compound `COc1cc(C)ccc1OCCSc1nc2ccc(NC(=O)c3ccc(C)cc3)cc2s1`, the Potency entry is “inactive”.

Turning to `COc1cc2nc(C#Cc3nc4cc(OC)c(OC)cc4[nH]3)[nH]c2cc1OC`, the Potency result is “inactive”.

For the compound `Cc1ccc(NC(=O)CCCn2c(=O)c3cccn3c3ccccc32)cc1Cl`, the Potency result is “inactive”.

As to `OCC(O)C(O)C(O)C(O)C=Nc1ccc(/C=C/c2ccnc3ccccc23)cc1` (centres undefined), the Potency result was “inactive”.

Consider `Cc1cc(Cl)ccc1OCC(=O)N(Cc1ccc(N(C)C)cc1)C1CCS(=O)(=O)C1` (centres undefined), for which the Potency entry is “inactive”.

Consider `Cc1ccccc1NC(=O)c1c(NC(=O)c2ccccc2F)sc2c1CCC(C)C2` (centres undefined), for which the Potency entry is “inactive”.

In the case of `COc1ccc(CCN2C(=O)N(c3cccc(OC)c3)C(=O)C2CC(=O)Nc2ccccc2)cc1` (centres undefined), the Potency result is “inactive”.

For the compound `CCN(CC)c1ccc(/C=C/c2c(C)cnc3ccc(C)cc23)cc1`, the Potency entry was “inactive”.

Regarding `CN(C(=N)N)c1ccc(/C=C2\C=Cc3ccccc32)cc1`, the Potency entry was “inactive”.

Turning to `CCn1c(/C=C/c2ccc([N+](=O)[O-])o2)nc2ccccc2c1=O`, the Potency is 3.98 µM (active).

`Cc1c(-c2nsc(NC(=O)c3cccc(Cl)c3)n2)nnn1-c1ccccc1C(F)(F)F`: the Potency entry was “inactive”.

Turning to `CCOc1ccccc1NC(=O)CN1CCN(S(=O)(=O)c2ccc(Br)cc2)CC1`, the Potency entry was “inactive”.

Regarding `CN(C)c1cccc2ccccc12`, the Potency entry is “inactive”.

Take `CCCCN(CC)CCCNC(=O)Cn1ncc2c([nH]c3ccc(C)cc32)c1=O`: the Potency entry is “inactive”.

In the case of `Cc1c(C(=O)Nc2cccc(Cl)c2)oc2ccc(S(=O)(=O)N3CCOCC3)cc12`, the Potency entry was “inactive”.

With `COc1ccc(OC)c(NC(=O)CSc2nc3ccccc3nc2N2CCCCC2)c1`, the Potency entry was “inactive”.

For the compound `CN1CCN(/[N+]([O-])=N/Oc2ccc([N+](=O)[O-])cc2[N+](=O)[O-])CC1`, the Potency entry is “inactive”.

For `N#Cc1ccc[n+](CC(=O)c2ccc(O)c(O)c2)c1`, the Potency entry was “inactive”.

On to `COc1cc(OC)c(NC(=O)c2c3c(nn2C)-c2ccccc2SC3)cc1Cl`, for which the Potency result was “inactive”.

`CC1CC1C(=O)OCC(=O)Nc1cccc(F)c1` (centres undefined): the Potency result is “inactive”.

Regarding `Cc1cccc(CNC(=O)c2cnc3sc(N4CCCCC4)nn3c2=O)c1`, the Potency result was “inactive”.

Consider `O=C(Nc1ccccc1F)C(c1ccccc1)N1Cc2ccccc2C1=O` (centres undefined), for which the Potency entry is “inactive”.

In the case of `COc1cc(NC(=O)CN2CCN(S(=O)(=O)c3ccc(Br)cc3)CC2)cc(OC)c1`, the Potency result was “inactive”.

Turning to `COc1cc(OC)c(OC)cc1/C=C1\C=Cc2ccccc21`, the Potency entry was “inactive”.

`O=C(CCSCc1cccc(F)c1)NCc1ccccc1`: the Potency result is “inactive”.

As for `Cc1cccc(NC(=O)c2nnn(CC(=O)Nc3ccc(C(C)C)cc3)c2N)c1C`, the Potency result is “inactive”.

`O=C1C[C@H]2C=CCc3cccc(c32)CN1Cc1ccccc1`: the Potency entry was “inactive”.

Regarding `CC1(C)CC(=O)c2cc(C(=O)NCc3ccccc3)c(=O)[nH]c2C1`, the Potency result was “inactive”.

For the compound `CNCCCOc1cc2nc(N3CCCN(C)CC3)nc(NC3CCN(C)CC3)c2cc1OC`, the Potency entry was “inactive”.

Turning to `O=C(COc1ccccc1C(=O)Nc1ccccc1)Nc1cccc(F)c1`, the Potency result is “inactive”.

As to `CCOC(=O)c1ccc(-c2ccc(/C=C(\C#N)C(=O)Nc3ccc(C)cc3)o2)cc1`, the Potency result is “inactive”.

Take `O=C1CCC[C@@H]2C[C@@]3(C[C@@H]4CCN1[C@H]24)Nc1ccccc1NC3=NCc1ccccc1`: the Potency entry was “inactive”.

As for `Cc1cccc(N2CCN(S(=O)(=O)c3ccc4[nH]c5c(c4c3)CCCCC5)CC2)c1C`, the Potency entry was “inactive”.

Turning to `CCC(C)NC(=O)Cn1c(=O)n(-c2ccc(Cl)cc2)c(=O)c2c3c(sc21)CCCC3` (centres undefined), the Potency result is “inactive”.

In the case of `Cc1ccc(Cl)cc1N1CCN(C(=O)c2cn(C)c3ccc(S(=O)(=O)N(C)C4CCCCC4)cc3c2=O)CC1`, the Potency result is “inactive”.

Take `Cc1c(CCO)sc[n+]1CC(=O)c1ccc2ccccc2c1`: the Potency entry was “inactive”.

The record behind these values is PubChem BioAssay AID602310 (National Center for Advancing Translational Sciences (NCATS), 2012).
